This excerpt belongs to a sample that is enriched for hits.
ST2 inh: inhibitors of human ST2 (IL1RL1) binding to IL-33; 78,000 compounds, 2.3% hits; Q01638; inhibition, % for hits at 17 µM; AlphaLISA ST2-Fc/biotin-IL-33 interaction, 1 h; AID 1259354; in the data active means inhibition above about 30%
An asterisk follows results filed as active; i = inactive.

SMILES	ST2 inh
Fc1ccc(CN2CCN(c3ccccc3Cl)CC2)cc1	i
COCc1cn(C[C@H]2C[C@@H]3CCN2C[C@@H]3C(=O)NCc2ccco2)nn1	i
O=[N+]([O-])c1ccc(N2CCN(Cc3ccc(Cl)cc3)CC2)cc1	i
CC1CCN(c2cc(Br)c([N+](=O)[O-])cc2F)CC1	45%*
C#C[C@H]1CN2CC[C@H]1C[C@@H]2CNC(=S)NCCOC	i
COc1ccc(-c2cc([C@H]3CN4CC[C@H]3C[C@@H]4CN)n(C)n2)cc1	i
CCc1ccc(CN2CCN(c3ccccc3OC)CC2)cc1	97%*
O=C1NC(=O)C(=Cc2cn(CCOc3ccc4c(c3)OCO4)c3ccccc23)C(=O)N1	35%*
COCc1cc(CNC(C)Cc2ccccc2F)n[nH]1 (centres undefined)	i
COc1ccccc1N1CCN(C(=O)[C@H]2CN3CCC2C[C@@H]3Cn2cc(COc3ccccc3)nn2)CC1 (some centres undefined)	i
CCOC(=O)c1c(C)n(C(C)C)c2ccc(OC)cc12	i
COc1ccc(-c2cc([C@H]3CN4CC[C@H]3C[C@@H]4COC(=O)Nc3ccc(C(C)=O)cc3)n(C)n2)cc1	i
Cc1cccc(CN2CCN(c3ccccc3Cl)CC2)c1	i
O=c1cccc2n1C[C@H]1C[C@@H]2CN(Cc2cc3n(n2)CCNC3)C1	i
COc1ccc(N2CCN(Cc3cc(Br)ccc3OC)CC2)cc1	41%*
COc1ccccc1CNC(=O)[C@H]1CN2CCC1C[C@@H]2Cn1cc(-c2ccc(C(C)(C)C)cc2)nn1 (some centres undefined)	i
C=C[C@H]1CN2CC[C@H]1C[C@@H]2CNS(=O)(=O)c1cccc2cccnc12	i
O=c1c2ccccc2nc(/C=C/c2ccccc2)n1-c1ccccc1F	i
OC1CCCN(Cc2cccnc2)C1 (centres undefined)	i
CC(C)N(CC#CCO)Cc1ccccc1	i
CC(C)(C)c1ccc(-c2cn(C[C@H]3CC4CCN3C[C@@H]4C(=O)N3CCCC3)nn2)cc1 (some centres undefined)	i
O=S(=O)(CC(F)(F)F)N1CCC2(CCNCC2)C1	i

Screening results as filed in PubChem BioAssay.
